Experimental findings from PubChem BioAssay (Tox21) are described below.

The structures appear in SMILES notation. Records with an inconclusive call do not appear. Where a call stands in place of a potency, no number is given. Unmarked numbers belong to inactive results. The source made the active and inactive calls. The call rests on the fitted dose curve; in most records, active means well fitted inhibition curve with a large enough effect in the repeat runs; inconclusive means weak or mixed curves; inactive means no such curve, though single readings can be large or run the other way.
Potency means the concentration at half of the fitted maximal effect.

Chain of Cytochrome P450 2D6 (Homo sapiens) (P10635 whole entry, looked up): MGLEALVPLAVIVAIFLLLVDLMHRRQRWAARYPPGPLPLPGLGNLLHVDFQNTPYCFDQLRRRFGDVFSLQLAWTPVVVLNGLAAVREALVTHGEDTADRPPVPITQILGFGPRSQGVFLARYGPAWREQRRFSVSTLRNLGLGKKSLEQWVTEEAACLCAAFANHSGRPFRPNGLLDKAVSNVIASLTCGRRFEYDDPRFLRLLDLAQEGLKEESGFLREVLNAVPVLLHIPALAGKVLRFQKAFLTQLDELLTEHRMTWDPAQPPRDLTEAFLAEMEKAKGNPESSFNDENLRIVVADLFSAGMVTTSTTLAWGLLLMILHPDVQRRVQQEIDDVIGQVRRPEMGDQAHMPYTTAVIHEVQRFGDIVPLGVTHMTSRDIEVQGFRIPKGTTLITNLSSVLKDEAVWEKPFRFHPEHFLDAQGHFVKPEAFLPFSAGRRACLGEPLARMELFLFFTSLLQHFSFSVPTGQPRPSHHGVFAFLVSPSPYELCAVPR

The target in the assay is Cytochrome P450 2D6 (Homo sapiens) (UniProt P10635). In words: Cytochrome P450 Family 2 Subfamily D Member 6 (CYP2D6) small molecule antagonists: luciferase reporter qHTS assay (AID 1671196). Further: nearly all actives have a fitted effect of over 50% in size. Conditions: P450-Glo CYP2D6 enzyme assay, luciferin luminescence, 1 h; series mostly up to 115 µM. The source says:
U.S. Tox21 Program National Center for Advancing Translational Sciences [NCATS] U.S. Environmental Protection Agency [EPA] National Institutes of Environmental Health Sciences [NIEHS] National Toxicology Program [NTP] U.S. Food and Drug Administration [FDA] Tox21 Assay Overview: Cytochrome P450 (CYP) enzymes are membrane-bound hemeproteins that play a key role in metabolism of drugs and xenobiotics. Evaluation of the effect of chemicals on CYP isozymes is useful to minimize the adverse drug reactions and toxicities in drug development process. Tox21 chemicals were tested for their effect on CYP enzyme activities by using P450-Glo (TM) screening systems (Promega Corporation, Madison, WI). These systems provide a luminescent method containing proluciferin substrates and are converted to luciferin products by CYP isozymes. The luciferin products formed are detected with a luciferin detection reagent, and the amount of light produced is proportional to CYP activity. P450-Glo (TM) CYP2D6 screening system (Catalog. No. V9890) was used to detect the compounds that interfere in CYP2D6 activity.
Tox21 Assay Protocol Summary: Two ul of enzyme-substrate mix was dispensed into medium binding white/solid 1536-well plates (Greiner Bio-One North America Inc., Monroe, NC) using a BioRaptr Flying Reagent Dispenser (FRD, Beckman Coulter, Brea, CA). […] The assay plates were incubated at room temperature for 10 min. Then 2 ul of NADPH regeneration solution was added to each well of the assay plates using an FRD and incubated at room temperature for 1 h. The reaction was stopped by adding 4 ul of detection reagent using an FRD and after 20 min incubation at room temperature the luminescence signal was measured using a ViewLux plate reader (Perkin Elmer, Shelton, CT). Data were expressed as relative luminescence units.
On to `O=C1OC(OC(=O)c2cccnc2Nc2cccc(C(F)(F)F)c2)c2ccccc21` (stereo not given), for which the Potency entry is “inactive”.

Turning to `Clc1cc(Cl)c(-c2c(Cl)c(Cl)cc(Cl)c2Cl)cc1Cl`, the Potency entry is “inactive”.

As to `CC(C)=CCCC(C)CCOC(=O)C(C)C` (stereo not given), the Potency result was “inactive”.

With `CC(=O)O[C@@H]1C[C@@H]2CC[C@@]1(C)C2(C)C`, the Potency result was “inactive”.

`CCCC(O)C(O)CO` (stereo not given): the Potency result was “inactive”.

On to `C=CC(C)(CCC=C(C)C)OC(=O)/C=C/c1ccccc1` (stereo not given), for which the Potency result is “inactive”.

As to `CCCC(C)CCC(C)=O` (stereo not given), the Potency entry is “inactive”.

In the case of `CC(C)(C)c1cc(CCC(=O)NCCCCCCNC(=O)CCc2cc(C(C)(C)C)c(O)c(C(C)(C)C)c2)cc(C(C)(C)C)c1O`, the Potency entry is “inactive”.

For the compound `C/C=C/c1ccc(OC)c(OC)c1`, the Potency entry was “inactive”.

`CC(C)C(=O)OCc1ccccc1`: the Potency entry is “inactive”.

Regarding `CCc1c(Br)c(Br)c(Br)c(Br)c1Br`, the Potency result was “inactive”.

As to `C(=C/c1ccccc1)/c1ccccc1`, the Potency result was “inactive”.

`COC(=O)NCCC[Si](OC)(OC)OC`: the Potency entry was “inactive”.

`CCC(C)C(=O)OC` (stereo not given): the Potency entry is “inactive”.

Regarding `CC(C)(c1cc(Br)c(O)c(Br)c1)c1cc(Br)c(O)c(Br)c1`, the Potency entry was “inactive”.

Consider `O=C1Nc2ccc(Cl)cc2[C@@](C#CC2CC2)(C(F)(F)F)O1`, for which the Potency result was “inactive”.

Consider `CO[Si](CCCNCCNCCN)(OC)OC`, for which the Potency entry was “inactive”.

For the compound `CCc1cccc(CC)c1N(COC)C(=O)CS(=O)(=O)O`, the Potency result was “inactive”.

As for `CCC(=O)CC(C)CC` (stereo not given), the activity change, negative = inhibition is -13% [at 0.435 µM].

As for `CN(C)c1ccc(N=Nc2ccccc2C(=O)O)cc1`, the Potency was 39.9 µM (active).

With `CCOC(=O)COc1ccc(C)cc1`, the Potency entry was “inactive”.

`O=C1C=CC(=O)N1c1ccccc1`: the Potency was 39.9 µM (active).

With `C[C@]12CC[C@H]3C(=CCc4cc(O)ccc43)[C@@H]1CCC2=O`, the Potency result was “inactive”.

Regarding `CCO[Si](CCCSSSSCCC[Si](OCC)(OCC)OCC)(OCC)OCC`, the Potency is 35.6 µM (active).

Consider `Cc1cccc(C)n1`, for which the Potency entry is “inactive”.

For `COC(=O)CC(C)CCC=C(C)C` (stereo not given), the Potency entry was “inactive”.

For `Cc1nc(Nc2ncc(C(=O)Nc3c(C)cccc3Cl)s2)cc(N2CCN(CCO)CC2)n1`, the Potency entry is “inactive”.

Regarding `CCCCOc1ccc(C(=O)CCN2CCCCC2)cc1`, the Potency was 5.49 µM (active).

In the case of `O=C(O)Cc1ccc(OCCNC[C@H](O)c2ccccc2)cc1`, the Potency entry is “inactive”.

On to `CC1(C)COCN1`, for which the Potency entry is “inactive”.

With `CC(=O)Oc1ccc(C2(c3ccc(OC(C)=O)cc3)C(=O)Nc3ccccc32)cc1`, the Potency result is “inactive”.

In the case of `OCCC(O)CO` (stereo not given), the Potency result was “inactive”.

Consider `CCCC(CC)CCCCCCCN` (stereo not given), for which the Potency was 0.817 µM (active).

Turning to `CCCCCCCCC(C)=O`, the Potency entry was “inactive”.

Turning to `Oc1c(Br)cc(Br)c2cccnc12`, the Potency result is “inactive”.

Regarding `CCCCCCCCCCCCCOP(=O)(O)O`, the Potency result was “inactive”.

As to `CCCCCCCCCCc1ccccc1`, the Potency result is “inactive”.

As to `CCCCCCC(C)Nc1ccc(Nc2ccccc2)cc1` (stereo not given), the Potency was 28.3 µM (active).

Regarding `COc1ccc(-n2nc(CCC(=O)N(C)O)cc2-c2ccc(Cl)cc2)cc1`, the Potency was 15.5 µM (active).

Consider `CN1CN(C)CN(C)C1`, for which the Potency entry was “inactive”.
